The record followed here is PubChem BioAssay AID633 (Emory University Molecular Libraries Screening Center, 2007).

The campaign covered roughly 86,000 compounds. About 1,100 (1.3%) were called active.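 The calls were made as follows: active = compounds whose percent inhibition of the receptor-coactivator binding signal exceeds about 50% in the single-dose screen (limit read from the data); inactive = the rest.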 Only a selection was taken, and actives are over-represented in it overall.

What is called inhibition is the relative decrease from the control value, in per cent.

For the assay, the target named is Estrogen receptor beta (Homo sapiens) (UniProt Q92731). Briefly: blockers of coactivator peptide binding to ERβ – biochemical, TR-FRET, ERβ LBD, SRC-1 peptide, primary screen (AID 633).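 Also: 0% = receptor plus peptide wells without compound and 100% = peptide-only wells.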 To be noted: TR-FRET ER-beta LBD / SRC1-Cy5 peptide binding; at 25.6 µM; hits give high values; receptor agonist-loaded with 1 µM estradiol. Background: In TR-FRET formats the signal depends on donor and acceptor labels being close together.
Sequence of Estrogen receptor beta (Homo sapiens) (Q92731 whole entry, looked up, the tested form may be a part): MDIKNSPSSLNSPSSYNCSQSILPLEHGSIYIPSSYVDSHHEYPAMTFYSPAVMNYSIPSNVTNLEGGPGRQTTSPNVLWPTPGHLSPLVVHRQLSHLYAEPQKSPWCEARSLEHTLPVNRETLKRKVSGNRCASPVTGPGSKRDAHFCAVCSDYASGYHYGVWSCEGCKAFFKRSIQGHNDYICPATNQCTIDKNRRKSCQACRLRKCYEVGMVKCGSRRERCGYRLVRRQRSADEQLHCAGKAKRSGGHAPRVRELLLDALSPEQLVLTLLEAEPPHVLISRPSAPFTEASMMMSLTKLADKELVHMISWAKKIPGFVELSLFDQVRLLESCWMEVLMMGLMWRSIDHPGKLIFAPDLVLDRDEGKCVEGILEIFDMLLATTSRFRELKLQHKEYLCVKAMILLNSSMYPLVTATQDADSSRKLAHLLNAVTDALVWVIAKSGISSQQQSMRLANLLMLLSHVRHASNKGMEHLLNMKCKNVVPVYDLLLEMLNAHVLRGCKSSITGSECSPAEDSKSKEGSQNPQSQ
For the compound `O=C1CCCc2nn(-c3ccccc3)nc21`, the inhibition was -7.98% (inactive).

As for `COC(=O)c1cccc(N(C(=O)c2ccco2)C(C(=O)NC2CCCC2)c2ccco2)c1` (stereo not given), the inhibition was -14.4% (inactive).

As for `COc1ccc(N2C(=O)C3CCCN3C2c2cc(OC)c(OC)cc2OC)cc1` (stereo not given), the inhibition is 98.9% [fluorescence artefact?] (active).

Take `O=C(Cn1nnc(-c2ccccc2)n1)NCc1ccc2c(c1)OCO2`: the inhibition is 9.19% (inactive).

`CCN(c1ccccc1)S(=O)(=O)c1ccc(NC(=O)C(C)(C)C)cc1`: the inhibition was 14.4% (inactive).

`COc1cccc(-n2c(Cc3cc(=O)[nH]c(=O)[nH]3)nnc2SCC(=O)Nc2ccccc2)c1`: the inhibition was -4.83% (inactive).

As for `COc1ccc(-c2noc(-c3ccc(C)cc3)n2)cc1`, the inhibition was -3.86% (inactive).

For `O=C(Cc1ccc(-n2c(=O)c3sccc3n(Cc3ccc(F)cc3)c2=O)cc1)NCc1ccco1`, the inhibition was 21.4% (inactive).

Turning to `CC(C)(C)C1CCc2c(sc3nc(SCC(N)=O)nc(N)c23)C1` (stereo not given), the inhibition was -6.07% (inactive).

As to `CCOc1ccccc1C(=O)NC1CC2CCCC(C1)N2Cc1ccccc1` (stereo not given), the inhibition was 5.21% (inactive).

For `CC1=C(C(=O)Nc2ccccc2)C(c2ccco2)C(C#N)=C(SCC(N)=O)N1` (stereo not given), the inhibition was -2.8% (inactive).

For `CCOc1ccc(S(=O)(=O)Nc2ccc(S(=O)(=O)Nc3cc(OC)ccc3OC)cc2)cc1`, the inhibition was -5.81% (inactive).

On to `CCCc1nc2oc3c(OCC)ncnc3c2c2c1COC(C)(C)C2`, for which the inhibition was 2.61% (inactive).

As for `C=C(C)CNC(=S)/N=c1\scc(C)n1CC`, the inhibition is 77.4% [fluorescence artefact?] (active).

`Nc1ccc(-c2nnc(-c3ccc(-c4ccccc4)cc3)o2)cc1`: the inhibition is 19.9% (inactive).

As for `COc1ccccc1NC(=O)CSc1nnc(C)n1CC1CCCO1` (stereo not given), the inhibition was -11.8% (inactive).

Turning to `Cc1ccc(/C=N/NC(=O)Cn2nc(C)c(Br)c2C)o1`, the inhibition is -11.6% (inactive).

As to `O=C(COC(=O)C12CC3CC(CC(C3)C1)C2)NCc1ccco1`, the inhibition was 13.8% (inactive).

As for `O=C(c1cc2c(s1)CCC2)N1CCN(c2ccccc2)CC1`, the inhibition was 50.6% (active).

As to `CCOC(=O)C1=C(C)NC(SC)=NC1c1ccccc1` (stereo not given), the inhibition was -3.63% (inactive).

In the case of `C1=C(N2CCOCC2)/C(=C/c2nc3ccccc3[nH]2)CC1`, the inhibition was 72.1% (active).

Take `CCOc1cc2[nH]c(=S)n(CCN3CCCCC3C)c(=O)c2cc1OCC` (stereo not given): the inhibition is -0.24% (inactive).

As for `CCOc1cc(N2CCOCC2)c(OCC)cc1NC(=O)COc1cccc2cccnc12`, the inhibition is 61.6% [fluorescence artefact?] (active).

Regarding `Cc1ccc2nc(S(=O)(=O)O)[nH]c2c1`, the inhibition is 3.08% (inactive).

Take `COc1ccc(Cc2nnc(NC(=O)Cc3cccs3)s2)cc1`: the inhibition is 92% (active).

With `Cc1nc2ccc(C(=O)N3CCN(c4ccccc4)CC3)cc2s1`, the inhibition is -22% (inactive).

Take `CCn1c(-c2ccoc2C)n[nH]c1=S`: the inhibition was -2.85% (inactive).

In the case of `C=CCn1c(=S)[nH]c2nc3c(cc2c1=O)COC(C)(C)C3`, the inhibition was -1.84% (inactive).

As to `COc1ccc(OC)c(Nc2nc(-c3ccc(O)c(O)c3)cs2)c1`, the inhibition is 67.8% [fluorescence artefact?] (active).

Turning to `CCOC(=O)N1CCN(C(=O)CSc2ccc(Cl)cc2)CC1`, the inhibition was -0.13% (inactive).

Consider `CC(C)c1nc2ccc(C(=O)O)cc2[nH]1`, for which the inhibition was 14.7% (inactive).

As for `Cc1ccc(Cc2cncc(O)c2)cc1S(=O)(=O)O`, the inhibition was 54.6% (active).

As for `CC(=O)Nc1ccc(S(=O)(=O)N2CCN(C(=O)c3ccccc3F)CC2)cc1`, the inhibition is -9.27% (inactive).

Regarding `COc1ccc(S(=O)(=O)N/N=C\c2ccc(OC)c(COc3ccc(C)cc3[N+](=O)[O-])c2)cc1`, the inhibition was 27.5% (inactive).

For `CCOc1cc(NC(=O)c2ccco2)c(OCC)cc1NC(=O)COc1ccccc1`, the inhibition is 48.5% (inactive).

For `Cc1cc(=O)oc2cc(OCC3CC(c4ccccc4Cl)=NO3)ccc12` (stereo not given), the inhibition is -1.82% (inactive).

Regarding `CCNC(=O)NC(=O)C(C)OC(=O)c1cc(S(=O)(=O)N2CCCCCC2)ccc1OC` (stereo not given), the inhibition is -4.07% (inactive).

On to `Brc1ccc(-c2nnc(-c3ccccc3)o2)o1`, for which the inhibition was 60.6% [fluorescence artefact?] (active).

With `Cn1c(NN)nc2sc3c(c2c1=O)CCC3`, the inhibition was -7.13% (inactive).

As to `Cn1nc(-c2ccccc2)c(CSc2cccc(Cl)c2)c1Cl`, the inhibition was -3.81% (inactive).

With `COC(=O)CSc1snnc1-c1ccc(Cl)c(Cl)c1`, the inhibition was -8.59% (inactive).

For `CC1CN(S(=O)(=O)c2ccccc2)C(C)CN1S(=O)(=O)c1ccccc1` (stereo not given), the inhibition was 1.26% (inactive).

As to `Cc1cc2nc(SCCN3CCOCC3)[nH]c2cc1C`, the inhibition was -13.7% (inactive).

For the compound `CC(NC(=O)CN1CCN(Cc2ccc(Cl)cc2)C1=O)c1ccc2c(c1)OCCO2` (stereo not given), the inhibition is -8.28% (inactive).

In the case of `COc1ccc(C(C#N)Nc2ccccc2C)cc1` (stereo not given), the inhibition is -1.62% (inactive).

In the case of `Cc1ccc(S(=O)(=O)NC(=O)COc2ccccc2C)cc1`, the inhibition is 8.77% (inactive).

For the compound `CCCCOC(=O)Cn1c(=O)n(CC(=O)OCCCC)c2cc(C)ccc21`, the inhibition was -3.48% (inactive).

Consider `COc1ccc(NC(=O)CCN2CCCC2)c(OC)c1`, for which the inhibition was -0.42% (inactive).

For `CCN(CC)CCn1c2ccc(Cl)cc2c2nc(C)sc21`, the inhibition is -0.33% (inactive).

For the compound `Oc1c(CN2CCN(c3ccc(F)cc3)CC2)cc(Cl)c2cccnc12`, the inhibition was 1.3% (inactive).

For `O=C1C2C3C=CC(C4CC34)C2C(=O)N1/N=C/c1ccc(-c2ccccc2[N+](=O)[O-])o1` (stereo not given), the inhibition was 2.95% (inactive).

For the compound `CCCCCCc1cc2cc(-c3nnc(-c4cccc(OC)c4)o3)c(=O)oc2cc1O`, the inhibition was 1.17% (inactive).

`CCCc1noc2c1/C(=N\O)CCC2`: the inhibition was 1.64% (inactive).

In the case of `CCOC(=O)c1ccc(COC(=O)CCc2nc(-c3ccccc3)c(-c3ccccc3)o2)cc1`, the inhibition was 1.8% (inactive).

Turning to `Cc1cccc(C(=O)N2CCCN(C(=O)c3cccc(C)c3)CC2)c1`, the inhibition was -0.48% (inactive).

In the case of `O=C(COc1ccc(S(=O)(=O)NCc2ccccc2)cc1)N1CCOCC1`, the inhibition was -22.9% (inactive).

As to `Oc1ccc(CNc2ccccc2O)cc1`, the inhibition is 52.5% [fluorescence artefact?] (active).

With `COCCCn1c2nc3ccccc3nc2c2c(=O)n(Cc3ccc(Cl)cc3)c(C)nc21`, the inhibition was 12.9% (inactive).

Take `CS(=O)(=O)N(CC(=O)Nc1ccc(Cl)c(Cl)c1)C1CCCCC1`: the inhibition is -2.05% (inactive).

As to `O=C(NCCCCCCNC(=O)NCc1ccco1)NCc1ccco1`, the inhibition is -27.9% (inactive).

Consider `CCOC(=O)N1CCN(C(c2cccnc2)c2ccc3cccnc3c2O)CC1` (stereo not given), for which the inhibition was 58% [fluorescence artefact?] (active).

`CCOC(=O)N1CCN(C(=O)c2cc3c(ccc4ccccc43)oc2=O)CC1`: the inhibition was 23.4% (inactive).

In the case of `Cc1ccc(SC(=O)COc2ccc(C)c(C)c2)cc1`, the inhibition is -2.52% (inactive).

Take `COc1ccc(-c2nnc(SCC(=O)c3ccco3)n2-c2ccccc2)cc1`: the inhibition was 7.14% (inactive).

With `CC(C)CC(N=C1NC(C)(C)Cc2ccccc21)C(=O)O` (stereo not given), the inhibition was -1.78% (inactive).

Turning to `Cc1ccc(NC(=S)NC(NC(=O)Cc2cccc3ccccc23)C(Cl)(Cl)Cl)cc1` (stereo not given), the inhibition is 40.2% (inactive).

On to `CCOc1ccc(-c2nnc(-c3ccco3)o2)cc1`, for which the inhibition is -5.81% (inactive).

Consider `N#CC1=C(N)N(c2ccccc2)C2=C(C(=O)CCC2)C1c1ccccc1` (stereo not given), for which the inhibition was -5.84% (inactive).

In the case of `COc1ccc(-c2n[nH]c(C)c2-c2ccc(OC)c(OC)c2)c(O)c1`, the inhibition is 3.54% (inactive).

In the case of `CC(C)CNC(=O)CC(c1ccccc1)c1c(O)ccc2ccccc12` (stereo not given), the inhibition was -3.69% (inactive).

In the case of `COCCOCCn1cnc2ccccc21`, the inhibition is -1.14% (inactive).

For the compound `COc1ccc(Nc2oc(-c3ccccc3Cl)nc2C#N)cc1`, the inhibition was 76.6% [fluorescence artefact?] (active).

For the compound `O=C(N/N=C/C=C/c1ccccc1)C1CC1(c1ccccc1)c1ccccc1` (stereo not given), the inhibition is 16.4% (inactive).

In the case of `Cn1c(C(=O)OC(C(=O)NC2CCCCC2)c2ccccn2)cc2sccc21` (stereo not given), the inhibition was -0.81% (inactive).

`CCC(c1nnnn1C(C)(C)C)N(Cc1cc2cccc(C)c2n2nnnc12)C1CCCC1` (stereo not given): the inhibition was 1.68% (inactive).

On to `COc1ccc(Cc2nnc(NS(=O)(=O)Cc3ccccc3)s2)cc1`, for which the inhibition is 39.9% (inactive).

Consider `O=C(Cn1nnc(-c2ccc3c(c2)OCO3)n1)NCc1ccco1`, for which the inhibition was 50.1% (active).

As to `COc1ccc(-n2c(C)csc2=S)cc1`, the inhibition is -15.3% (inactive).

In the case of `CCOC(=O)c1ccccc1NS(=O)(=O)c1ccc(OC)cc1`, the inhibition is -1.65% (inactive).

As for `COc1ccccc1-c1nc(C#N)c(N2CCC(C(N)=O)CC2)o1`, the inhibition was -16.6% (inactive).

On to `O=C(NCc1ccccn1)c1ccc2nc(-c3ccco3)c(-c3ccco3)nc2c1`, for which the inhibition is 93% [fluorescence artefact?] (active).

As to `Cc1ccc(CNC(=O)CN2CCN(Cc3ccc(Cl)cc3)C2=O)cc1`, the inhibition is 52.1% [fluorescence artefact?] (active).

For the compound `Cc1ccc2[nH]c(=O)c(-c3nc4c(C)cccn4c3NCc3ccco3)cc2c1`, the inhibition is 56.9% [fluorescence artefact?] (active).

For the compound `CC1(N2CCOCC2)CC2(O)C(=[N+]1[O-])CCc1nonc12` (stereo not given), the inhibition is 58.1% (active).

On to `c1ccc(Nc2nc(N3CCOCC3)c3ccccc3n2)cc1`, for which the inhibition was -6.49% (inactive).

As for `COC(=O)CSc1nc2c(c(C3CC=CCC3)c1C#N)CCC2` (stereo not given), the inhibition is -2.54% (inactive).

As to `Cc1ccc(-n2ccc(=O)c(C(=O)O)n2)cc1`, the inhibition is -4.61% (inactive).

For the compound `COc1ccc(CCn2c(=N)c(C(=O)NCc3ccco3)cc3c(=O)n4cccc(C)c4nc32)cc1`, the inhibition is 48.1% (inactive).

`O=C(Nc1ccc(-c2nnc(-c3ccccc3)o2)cc1)c1ccc(Br)o1`: the inhibition was 30% (inactive).

Take `Cc1ccc(-n2c(SCC(=O)NCc3ccc4c(c3)OCO4)nnc2-c2cccnc2)c(C)c1`: the inhibition is -8.68% (inactive).

With `Cc1cc(C)cc(N(CC(=O)N2CC=C(c3ccccc3)CC2)S(=O)(=O)c2c(C)noc2C)c1`, the inhibition was -1.97% (inactive).

Take `CS(=O)(=O)c1ccc2c(c1)SC1=NC(=O)/C(=C/c3ccco3)C(=N)N12`: the inhibition is 79% [fluorescence artefact?] (active).

Turning to `COc1ccc(-c2cn3ccsc3n2)cc1`, the inhibition was 68% (active).

`Cc1nc2ccc(C(=O)O)cc2[nH]1`: the inhibition was 56.8% (active).

Regarding `O=C(NCc1ccco1)c1ccc(Cn2c(=O)c3sccc3n(Cc3ccc(F)cc3)c2=O)cc1`, the inhibition is 18.4% (inactive).

`COCCCn1c(SCC(=O)Nc2ccccc2)nnc1-c1ccncc1`: the inhibition was 1.64% (inactive).

For `COc1ccc(N2C(=O)C3CCCN3C2c2cccc(OC)c2)cc1` (stereo not given), the inhibition was -7% (inactive).

As to `COc1ccc(CC(NC(C)=O)C(=O)N2CCN(C(=O)Nc3cccc(Cl)c3)CC2)cc1OC` (stereo not given), the inhibition is -8.98% (inactive).

As to `Cn1ccs/c1=N\S(=O)(=O)c1ccc(C(C)(C)C)cc1`, the inhibition was 0.33% (inactive).

Turning to `Cc1ccc2c(c1)N(CC(=O)N(Cc1ccccn1)Cc1ccco1)C(=O)C(C(C)C)O2` (stereo not given), the inhibition is 1.63% (inactive).
